From PubChem BioAssay (NCI) come the findings set out here.

Compounds without any hit were thinned out: in the full panel of roughly 83,000, 20% have a hit.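 96-well plates, one dose, 48 hours. Percent growth reported; active if below 10.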 Unmarked numbers belong to inactive results. The source made the active and inactive calls.

Test systems include T-47D breast; BT-549 breast; MDA-MB-435 melanoma; SW-620 colon; MCF7 breast; HCT-116 colon; HCC-2998 colon; KM12 colon.
What all share (experiment): NCI-60 one-dose screen, 48 h (100 = growth as untreated, 0 = no growth, -100 = all killed)
Settings in all cases: 10 µM unless noted

Regarding `Cn1cc(-c2nc3c(F)cc4[nH]ncc4c3c3c2CCCC3)c(C(F)(F)F)n1`, the growth in the experiment on T-47D breast is 39.9%; in the experiment with BT-549 breast it was 4.21% (active); in the experiment on MDA-MB-435 melanoma it was 14%; in the experiment on SW-620 colon, 18.6%; in the experiment with MCF7 breast, 24.6%; in the experiment with HCT-116 colon, 15.1%. Besides, the growth in the experiment on HCC-2998 colon is 65.3%; in the experiment with KM12 colon, 24.2%.
For `COc1ccc(Oc2ccc(/C=C/C(=O)c3cc4ccccc4oc3=O)cc2)cc1`, the growth was 84.6% in the experiment with T-47D breast; 81% with BT-549 breast; 89.3% with MDA-MB-435 melanoma; 103% in the experiment with SW-620 colon; 25.9% in the experiment with MCF7 breast; 56.6% in the experiment with HCT-116 colon. Moreover, the growth is 108% in the experiment on HCC-2998 colon and 85.9% in the experiment on KM12 colon.
On to `COc1cc(-c2ccc[nH]2)[nH]c1/C=C1\N=C(C)C(CC(=O)OCC(C)(C)C)=C1C`, for which the growth was -58.7% (active) in the experiment on T-47D breast; -87.7% (active) in the experiment on BT-549 breast; -81.9% (active) with MDA-MB-435 melanoma; -64.6% (active) in the experiment with SW-620 colon; -74.1% (active) with MCF7 breast; -90.4% (active) in the experiment on HCT-116 colon. Further, the growth in the experiment on HCC-2998 colon was -81.4% (active); in the experiment with KM12 colon, -90% (active).
Regarding `O=CN1N=C(c2cccc(Nc3ccnc4cc(Cl)ccc34)c2)CC1c1ccc(Cl)cc1` (configuration not stated), the growth in the experiment with T-47D breast was 43.3%; in the experiment with BT-549 breast it was 8.58% (active); in the experiment with MDA-MB-435 melanoma it was -38.3% (active); with SW-620 colon, 23.4%; in the experiment with MCF7 breast, 14.6%; in the experiment with HCT-116 colon, 1% (active). Moreover, the growth in the experiment on HCC-2998 colon was 44.3%; in the experiment with KM12 colon, 28.1%.
Regarding `COC(=O)Cn1c2c(c3c(OC)cccc31)C(=O)c1ccccc1-2`, the growth is 89.7% with T-47D breast; 103% with BT-549 breast; 112% with MDA-MB-435 melanoma; 96.9% with SW-620 colon; 85.9% in the experiment with MCF7 breast; 89.1% in the experiment with HCT-116 colon. Further, the growth in the experiment on HCC-2998 colon was 89.8%; in the experiment with KM12 colon, 107%.
`CC1(C)CC(=O)C2=C(C1)C(c1ccc(Cl)cc1)n1ncc(C#N)c1N2` (configuration not stated): the growth in the experiment on T-47D breast was 85.8%; with BT-549 breast, 103%; with MDA-MB-435 melanoma, 103%; with SW-620 colon, 99.3%; in the experiment with MCF7 breast it was 95.4%; in the experiment on HCT-116 colon, 98.4%. Further, the growth with HCC-2998 colon is 107%; with KM12 colon, 110%.
Turning to `O=C1OCC2=C1C(c1ccccc1)c1cc3c(cc1N2CCO)OCCO3` (configuration not stated), the growth with T-47D breast was 50.5%; in the experiment on BT-549 breast, 14.1%; with MDA-MB-435 melanoma it was -32% (active); with SW-620 colon, 21.1%; in the experiment on MCF7 breast, 8.47% (active); in the experiment with HCT-116 colon, 6.08% (active). Also, the growth was 0.753% (active) in the experiment on HCC-2998 colon and 9.35% (active) in the experiment with KM12 colon.
As for `COC(=O)/C=C1/SC(=NCc2ccccc2)N(CCc2c[nH]c3ccccc23)C1=O`, the growth was 53.5% with T-47D breast; 66.9% in the experiment with BT-549 breast; 72.3% in the experiment on MDA-MB-435 melanoma; 72% in the experiment on SW-620 colon; 48.4% in the experiment with MCF7 breast; 53.6% with HCT-116 colon. The growth with HCC-2998 colon is 99.8%; in the experiment with KM12 colon it was 70.4%.
With `O=C(O)CCCCCCCCCCN1C(=O)/C(=C2/C(=O)N(CC(=O)O)c3ccc(Br)cc32)SC1=S`, the growth was 77.9% in the experiment on T-47D breast; 105% in the experiment with BT-549 breast; 102% in the experiment with MDA-MB-435 melanoma; 106% in the experiment on SW-620 colon; 82.9% in the experiment on MCF7 breast; 87.2% with HCT-116 colon. Moreover, the growth in the experiment with HCC-2998 colon is 115%; with KM12 colon it was 40.2%.
Consider `Oc1c(CN2CCC(N3CCOCC3)CC2)cc(Cc2cc(CN3CCC(N4CCOCC4)CC3)c(O)c3ncccc23)c2cccnc12`, for which the growth is 21.5% in the experiment with T-47D breast; 33.5% in the experiment on BT-549 breast; 20.3% in the experiment on MDA-MB-435 melanoma; 28.2% in the experiment on SW-620 colon; 5.06% (active) in the experiment on MCF7 breast; 11.5% in the experiment on HCT-116 colon. In addition, the growth in the experiment with HCC-2998 colon is 0.162% (active); with KM12 colon it was 17.1%.
`NC(=O)c1ccccc1OCC(=O)Nc1ccc(Cl)c(Cl)c1`: the growth in the experiment on T-47D breast is 79.8%; in the experiment with BT-549 breast, 93.2%; in the experiment with MDA-MB-435 melanoma, 103%; with SW-620 colon, 102%; in the experiment on MCF7 breast it was 79.7%; with HCT-116 colon, 100%. Also, the growth with HCC-2998 colon was 103%; in the experiment with KM12 colon, 100%.
Turning to `CCOC(=O)c1nnn(-c2no[n+]([O-])c2-c2ccc(OC)cc2)c1COc1cccc2cccnc12`, the growth with T-47D breast is 53.1%; in the experiment with BT-549 breast it was -14.7% (active); with MDA-MB-435 melanoma, 9.72% (active); in the experiment with SW-620 colon it was 26%; in the experiment with MCF7 breast, 15.2%; in the experiment with HCT-116 colon, 9.49% (active). Moreover, the values for the growth in the experiment with HCC-2998 colon and with KM12 colon were 55.4% and 19.7%, respectively.
For the compound `CCN1C(=O)N(c2ccccc2)C2NC(=S)N(/N=C/C=C/c3ccccc3OC)C21` (configuration not stated), the growth is 42.3% with T-47D breast; 20.4% in the experiment on BT-549 breast; -27.5% (active) in the experiment with MDA-MB-435 melanoma; 22.2% in the experiment with SW-620 colon; 7.64% (active) in the experiment on MCF7 breast; 9.02% (active) with HCT-116 colon. Moreover, the growth is 14.8% in the experiment with HCC-2998 colon and 11.3% in the experiment with KM12 colon.
Regarding `O=S(=O)(Nc1cc(Sc2nc3ccccc3s2)c(O)c2ccccc12)c1ccc2ccccc2c1`, the growth is 79.5% in the experiment on T-47D breast; 105% in the experiment with BT-549 breast; 95.4% in the experiment on MDA-MB-435 melanoma; 108% in the experiment with SW-620 colon; 81.7% in the experiment with MCF7 breast; 90.6% with HCT-116 colon. Further, the growth in the experiment on HCC-2998 colon was 109%; in the experiment on KM12 colon it was 92.6%.
